Experimental data published in PubChem BioAssay AID1347416 (National Center for Advancing Translational Sciences (NCATS), 2020).
The campaign covered roughly 4,100 compounds. About 1,600 (39%) were called active. Roughly 25% stayed inconclusive and do not appear here. The call rests on the fitted dose curve; in most records, active means well fitted inhibition curve with a large enough effect; inconclusive means small, poorly fitted or top-dose-only effect; inactive means no such curve, though single readings can be large or run the other way. This is one part of the list.

Assay: qHTS Validation assay for Inhibitors of Plasmodium falciparum Dd2 growth in vitro; further: nearly all actives have a fitted effect of over 70% in size
Settings: P. falciparum Dd2 in RBCs, SYBR Green growth, 72 h; series mostly up to 28.7 µM; activity change, negative = inhibition: at the top concentration
Summary of the method: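 P. falciparum Dd2-infected red blood cells (2.5% hematocrit, 0.3% parasitemia) grown 72 h at 37 °C under 5% O2 with compounds in a titration, 29 uM to 0.5 nM final. Growth read as SYBR Green-1 fluorescence after ~16 h lysis; artesunate 300 nM as positive control.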
On the % scale 0 is the no-effect control and ±100 the full control effect; potency means the concentration at half of the fitted maximal effect.

Potency, active:
O=C(NC1CC1)c1ccc(CSCc2cccc(F)c2)o1 8.41 µM, CCOC(=O)c1ccccc1NC(=O)c1cn(CC(C)C)c(=O)c2cc(OC)c(OC)cc12 8.41 µM, O=c1[nH]c(C2CCN(S(=O)(=O)c3ccc4c(c3)OCCO4)CC2)nc2c1nnn2Cc1ccc(F)cc1 8.41 µM, CCN1CCN(c2cc(C)c3cc(NC(=O)/C=C/c4ccc(C)cc4)ccc3n2)CC1 4.22 µM, Cc1cc(N2CCC(C)CC2)nc(-n2nc(C)cc2C)n1 2.99 µM, CN(C)CC(O)COc1ccc(C(C)(C)c2ccc(OCC(O)CN(C)C)cc2)cc1 (stereo not given) 8.41 µM, Cc1cc(C)cc(N=Cc2[nH]c3ccc(Br)c(Cl)c3c2O)c1 11.9 µM, CC(=O)Nc1ccc(Nc2cc(C)nc(Nc3ccc(NC(C)=O)cc3)n2)cc1 3.35 µM, COc1ccc(-c2cc(-c3cccc(OC)c3OC)cn3cncc23)cc1 6.85 µM, COc1ccc(CN2CCC(CO)(CCCc3ccccc3)CC2)c(Cl)c1OC 8.41 µM, COc1ccc(NC(=O)C(c2ccc(Cl)cc2)C(C)C)cn1 (stereo not given) 1.88 µM, CC1CCc2cc(F)ccc2N1C(=O)CSc1nnc2c(n1)[nH]c1ccccc12 (stereo not given) 7.5 µM, C=C(C)COc1ccc(-c2[nH]ncc2-c2ccc(OC)c(OC)c2)c(O)c1 6.68 µM, Clc1ccc2c(NCc3ccccn3)ccnc2c1 2.11 µM, O=C(c1nc(-c2cccc(C(F)(F)F)c2)c2cnccn12)N1CCCC1 10.6 µM, Cc1ccc(Oc2c(C(F)(F)F)oc3c(CN4CCC(C)CC4)c(O)ccc3c2=O)cc1 1.68 µM, CCCc1ccc(C(=O)NC(=O)c2ccccc2O)cc1 1.06 µM, COc1cncc(Nc2cnc3ccc(-c4ccc(OC)c(OC)c4)nn23)c1 1.22 µM, COc1ccc2nc(N3CCN(C(=O)c4ccc([N+](=O)[O-])o4)CC3)sc2c1 4.73 µM, CCCc1cc(=O)oc2cc(C)cc(OCC(=O)Nc3cccnc3)c12 0.531 µM, COc1ccc(S(=O)(=O)N2CCN(C(=S)NCC3CCCO3)CC2)cc1OC (stereo not given) 6.68 µM, c1ccc(CNc2nc(-c3ccccn3)nc3ccccc23)cc1 5.31 µM, O=C(Nc1ccccc1O)c1ccc(NC(=O)C2CC2)cc1 4.73 µM, COc1ccc(-c2c(C#Cc3ccsc3)c3cc(-c4cccc5[nH]ccc45)ccc3n2C)cc1 6.68 µM, CCCN(CCC)c1nc(-c2ccccn2)nc2ccccc12 5.31 µM, Cc1cc(Nc2cccc(F)c2)nc(NCc2ccccc2)n1 8.41 µM, CN(Cc1ccccc1)Cc1cc(C[C@@H]2CC[C@H](O)[C@@H](CNCc3ccccc3)O2)no1 4.73 µM, COc1ccc(C)cc1N(C(=O)COc1cccc(F)c1)c1nc2ccccc2s1 5.96 µM, CC1=C(C(=O)Nc2ccc(C)cc2C)C(c2ccc(Br)cc2)n2ncc(C(=O)Nc3cccc(C)c3)c2N1 (stereo not given) 3.35 µM, Cc1c(C#N)c2ccccc2n1CCOc1ccccc1F 1.68 µM, COc1ncc(-c2cc(C(=O)NCc3c(C)cc(C)[nH]c3=O)c3c(c2)N(C(C)C)CCO3)cn1 9.44 µM, Oc1ccccc1CN1CCOC[C@H]1c1ncc(-c2ccc(C(F)(F)F)cc2)[nH]1 4.85 µM, Cc1ccc(C(=O)N/N=C/c2ccc([N+](=O)[O-])s2)cc1 5.96 µM, Cc1ccc(C)c2sc(N3CCN(C(=O)c4ccc([N+](=O)[O-])o4)CC3)nc12 4.73 µM, O=C1c2cc(N3CCOCC3)nc(-c3ccccc3)c2CN1Cc1ccccc1 21.7 µM, Oc1ccc(Cl)cc1-c1cc(C(F)(F)C(F)F)nc(-c2ccccc2)n1 0.842 µM, O=C1N(c2ccccc2C(F)(F)F)O[C@@]1(c1ccccc1)C1CCCCC1 5.31 µM, O=C(Nc1nnc(SCc2ccc(F)cc2)s1)c1ccccn1 8.41 µM, O=C1CC2(CCN(Cc3cccs3)CC2)Oc2cc(Cl)ccc21 5.31 µM, CNC(=O)CCn1ncc2cc(OCc3ccccc3-c3ccccc3OC)ccc21 15.3 µM, COc1ccc(C(CCN2CCCCC2)c2c(O)cc(OC)cc2OC)cc1 (stereo not given) 1.33 µM, COc1ccccc1CN1CCC(CNC(=O)c2cnn(-c3ccc(Cl)cc3)c2C2CCN(C(=O)OC(C)(C)C)CC2)CC1 2.66 µM, c1ccc(-c2ccc3ncc(Nc4cccnc4)n3n2)cc1 4.85 µM, Cc1cccc(Nc2cc(C)c3c(O)cccc3n2)c1C 4.73 µM, COc1ccc(-c2[nH]nc3ncc(-c4ccc([S+](C)(=O)[O-])cc4)nc23)c(C)c1 15.3 µM, CCn1cc(C(=O)N[C@@H](CCSC)C(=O)NC(C)(C)CO)c(=O)c2cc3c(cc21)OCO3 2.99 µM, O=c1cc(-c2ccccc2)c2ccc3c(c2o1)CN(Cc1ccccc1)CO3 2.66 µM

Activity change, negative = inhibition, inactive:
O=C(NCc1ccco1)c1ccc2c(c1)N(Cc1ccc(F)cc1)C(=O)c1ccccc1S2(=O)=O -17.7%, CCCCCn1c(=O)[nH]c2cc(C(=O)NCc3ccc(OC)cc3)ccc2c1=O 0.541%, O=C(N/N=C/c1ccccn1)c1ccccc1 -1.81%, COc1ccc(NC(=O)c2ccc3c(c2)n(C)c(=O)c2ccnn23)cc1OC -18.1%, O=C(c1cccc2[nH]ccc12)N1CCCC(n2cc(-c3nc(C4CC4)no3)nn2)C1 (stereo not given) 21.1%, O=C(NCc1nnc2ccc(-c3ccccc3)nn12)c1ccoc1 16.5%, CN(c1ccccc1)c1cc(=O)c2ccnc(-c3ccccc3O)c2o1 -13.3% [at 43.1 µM], CC(C)c1cc(C(=O)NC2CCN(c3ncccc3C#N)CC2)n(C)n1 5.19%, COc1ccccc1C(=O)NC1CCCN(c2cc(-c3ccc(F)cc3)[nH]n2)C1 (stereo not given) -3.49%, O=c1cc(Nc2ccc3c(c2)OCCO3)[nH]c(=O)n1C1CCCCC1 -0.988%, O=C1NCCCCCN(C(=O)CC2CCCC2)[C@@H]2C[C@@H](C(=O)N3CCc4ccccc4C3)C[C@H]12 -34.7%, O=C(c1ccccc1)N1CCC(N(Cc2cccnc2)C2CCOCC2)CC1 9.55%, COCCN1C(=O)CC[C@]2(C(=O)NCc3ccccc3Cl)CCCC[C@@H]12 -5.07%, O=c1c2cc3c(cc2nc2sc(Nc4ccc(F)cc4F)nn12)OCO3 20.7%, O=C(Cc1ccc(NC(=O)N2CCSc3ncccc32)cc1)NCCc1ccccc1 47.8%, COc1ccc(Br)cc1C1C(C(=O)Nc2ccc(C)cc2C)=C(C)Nc2ncnn21 (stereo not given) 66.2%, Cc1cccc(CNC(=O)c2nnn3cc(C)[nH]c(=O)c23)c1 13.4%, N/C(=N\OC(=O)c1cccc(F)c1)c1ccccn1 -27.5%, COCc1nc(-c2ccc(OC3CN(S(=O)(=O)c4ccccc4C)C3)cc2)no1 -1.15%, NS(=O)(=O)c1ccc(CCNC(=O)c2ccc3nc(CCc4ccccc4)oc3c2)cc1 7.99%, CCOCCCNC(=O)CN1C(=O)c2c(c3ccccc3n2C)C1c1ccc(OC)cc1 (stereo not given) 0%, Cc1ccc(Cn2c(C3CCN(C(=O)c4ccc(C(F)(F)F)cc4)CC3)n[nH]c2=O)cc1 -20.9%, CC(C)CN1CCN(C(=O)CCC[C@@H]2[C@H]3CCCN4CCC[C@@H](CN2Cc2cccnc2)[C@@H]34)CC1 -17%, Cc1c(Cl)cccc1NC(=O)CCCn1nc(C)c2sc3ccccc3c2c1=O 12%, COc1ccccc1Oc1ncccc1CNCc1c(F)cccc1Cl -18.1%, Cc1ccoc1C(=O)N1C[C@@H](COCC2CC2)[C@H](c2ccncc2)C1 0%, CC(=O)Nc1ccc(NC(=O)Cn2ccn3nc4c(c3c2=O)CCCCC4)cc1 38.6%, COc1ccc(-n2ccnc2SCC(=O)NO)cc1 0.591%, CC(=O)N1CCCC(c2nn(C)c(=O)n2C2CCCC2)C1 (stereo not given) 40.2%, CC(=O)N1CCC(Cc2ncc(C)n2CC2CC2)C1 (stereo not given) 13.1%, O=C1CCN(Cc2ccc(F)cc2F)CCCC(c2nc(-c3cnccn3)no2)CCN1 (stereo not given) -24.9%, O=C(C1CC1)N(Cc1nc2ccccc2c(=O)[nH]1)Cc1cccs1 20.1%, CCC(Sc1nc2c(c(=O)n1CC)SC(C)C2)C(=O)OC (stereo not given) 22.8%, CNC(=O)c1cc(-c2ccncc2)cc2c1OCCN2Cc1cccnc1 -14.5% [at 43.1 µM], Cc1nn(-c2cccc(Br)c2)c(C)c1[C@@H]1C=C[C@@H](NC(=O)c2cccs2)C1 -11.6%, Fc1ccccc1Cn1nnc2c(-n3ccnc3)ncnc21 4.31%, COc1ccc(Cl)cc1C(=O)NCc1nnc2c(-c3nc(C(C)C)no3)cccn12 7.64%, CCCN1CCC2(CCN(C(=O)c3cccc(Cl)c3)CC2)Oc2ccccc21 -10.4%, O=C(Nc1ccc(Br)cc1F)c1cc(S(=O)(=O)NC2CCCC2)ccc1F 4.64%, COc1ccccc1CN(C)C1CCCc2ccccc21 (stereo not given) -0.478% [at 43.1 µM], O=C(Nc1ccc(Cl)cc1)c1nc2c(o1)CCN(Cc1ccc(F)cc1F)CC2 -4.48% [at 43.1 µM], CN(Cc1cccn1C)S(C)(=O)=O 30.2% [at 57.5 µM], c1csc(-c2cn3ccc4ccccc4c3n2)c1 22.6%, O=C(c1ccncc1)N1CCC(Cc2nc(-c3ccccc3)n[nH]2)CC1 -3.39%, O=C(Nc1ccc([C@@H](O)[C@H]2COCC(=O)N2Cc2ccc(F)cc2)cc1)c1ccc2c(c1)OCO2 -12.2%, Cc1ccc(NC(=O)CSc2nc(-c3ccco3)cc(C(F)(F)F)n2)c(C)c1 -29%, CC1(C)[C@H]2CC[C@@H](CNC(=O)c3cccc4[nH]ccc34)[C@@H]1C2 44.5% [at 43.1 µM], COc1ccc2c(c1OC)C(=O)OC2CC(=O)c1ccc(O)cc1 (stereo not given) 14.8%
